# This is a sample that favours compounds with a hit; in the whole collection about 0.93% have one here.
# TRHR agonist = qHTS for Small Molecule Agonists and Allosteric Enhancers of Human TRH Receptor: Primary Screen for Agonists; TRHR cells, calcium flux fluo-8, FDSS agonist mode; Thyrotropin-releasing hormone receptor (Homo sapiens), P34981; AID 493084, 2011; 360,000 compounds, 0.18% hits; activation, % at 2 µM; in the data active means activation above about 30%
#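 TRHR-expressing cells, plated overnight in medium with 10% serum, were loaded with fluo-8 calcium dye at room temperature. After a 10 s baseline, library compound was pin-added and calcium release was recorded kinetically (ex 480/em 530) as agonist response.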
# TRPML1 inh = qHTS for Inhibitors of the Human Mucolipin Transient Receptor Potential 1 (TRPML1); activity change, negative = inhibition, % (concentration not given with the values); TRPML1-inducible cells, Ca2+ dye fluorescence, FDSS; stronger effect = lower value; inhibition of EC80 agonist-evoked calcium signal; AID 624415, 2012; 390,000 compounds, 0.02% hits; Mucolipin-1 (Homo sapiens), Q9GZU1; in the data active means activity change below about -50%; inconclusive means between about -30% and that limit;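 further: stimulus is agonist 54-4 at its EC80 concentration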
#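 TRPML1-DL cells, Tet-induced overnight (~16 h, 37 °C) at 1,500 cells/well, were loaded with Ca8 no-wash dye plus quencher for 45-90 min at room temperature. Compounds were pinned during FDSS kinetic reading; agonist 54-4 at EC80 (4 uM final) then added.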
# TRHR enhancer = qHTS for Small Molecule Agonists and Allosteric Enhancers of Human TRH Receptor: Primary Screen for Enhancers; Thyrotropin-releasing hormone receptor (Homo sapiens), P34981; TRHR cells, fluo-8 calcium fluorescence, EC20 TRH enhancement; enhancement, % at 2 µM; 360,000 compounds, 0.66% hits; AID 493056, 2011; in the data active means enhancement above about 30%
#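 TRHR-expressing cells loaded with fluo-8 calcium dye were read kinetically (ex 480/em 530) during compound addition, then stimulated with an EC20 of TRH (10 nM final). Enhancement of the Gq-mediated intracellular calcium response was scored.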
# TRPML1 agonist = qHTS for Agonists of the Human Mucolipin Transient Receptor Potential 1 (TRPML1); AID 624414, 2012; activation, % (no concentration beside the values); Mucolipin-1 (Homo sapiens), Q9GZU1; TRPML1-expressing cells, Ca2+ dye fluorescence, FDSS; 410,000 compounds, 0.12% hits; in the data active means activation above about 50%; inconclusive means mostly about 30% to 49%
#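 Tetracycline-induced TRPML1-DL cells are seeded and incubated overnight before loading with a no-wash Ca2+ dye and quencher. Agonist activity is taken from the 110 s fluorescence read following compound pin-transfer on an FDSS, before EC80 54-4 challenge.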
# GLP1R cytotox = qHTS of GLP-1 Receptor Inverse Agonists: Cytotox Screen. Potency, µM (titrated, usually from 38.3 µM), actives largely listed as inhibitors. HEK293 cAMP-luciferase reporter cells, luminescence, 24 h. 410,000 compounds, 0.13% hits;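 further: loss of luciferase light is scored as toxicity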
#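 Cells in DMEM/10% Nu serum/1% pen-strep, 1536-well format. Pre-incubated 12 h, dosed with 23 nL compound, incubated a further 24 h. Luciferase detection, 12 min at room temp, luminescence.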
# PTHR1 ag = qHTS for PTHR1 Agonists: Primary Screen; HEK293 GP2 PTHR1 cells, GloSensor cAMP luminescence, 1 h; Parathyroid hormone/parathyroid hormone-related peptide receptor (Homo sapiens), Q03431; AID 743266, 2014; 410,000 compounds, 0.075% hits; Potency, µM (doses to about 115 µM), actives largely listed as activators; further: nearly all actives have a fitted effect of over 55% in size
# Target sequence (Q03431 whole entry, looked up): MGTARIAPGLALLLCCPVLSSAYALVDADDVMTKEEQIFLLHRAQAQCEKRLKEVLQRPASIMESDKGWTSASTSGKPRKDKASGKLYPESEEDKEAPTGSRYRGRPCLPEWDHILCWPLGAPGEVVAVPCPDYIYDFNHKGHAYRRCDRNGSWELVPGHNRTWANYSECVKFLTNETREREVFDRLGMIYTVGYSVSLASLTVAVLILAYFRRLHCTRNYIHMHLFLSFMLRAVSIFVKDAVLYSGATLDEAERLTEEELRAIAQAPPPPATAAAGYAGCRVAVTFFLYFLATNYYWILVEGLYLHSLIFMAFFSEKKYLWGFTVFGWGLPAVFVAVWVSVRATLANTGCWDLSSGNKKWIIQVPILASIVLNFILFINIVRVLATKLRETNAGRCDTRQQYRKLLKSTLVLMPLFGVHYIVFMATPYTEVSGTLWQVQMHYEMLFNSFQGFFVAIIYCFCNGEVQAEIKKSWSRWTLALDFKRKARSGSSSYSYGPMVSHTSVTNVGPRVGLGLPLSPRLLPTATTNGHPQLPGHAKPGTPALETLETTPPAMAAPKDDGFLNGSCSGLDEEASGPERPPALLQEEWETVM
#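 HEK-293-derived GP2 cells expressing PTHR1 and a GloSensor cAMP reporter, 3,000/well, plated overnight, given luciferin plus IBMX (each 0.5 mM as added) for 1 h at 37 °C, then compound for 1 h at 37 °C. Luminescence was read after 15 min at room temperature.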
# A number is an active result; i = inactive; ? = inconclusive; nt = no result shown; [ ] = dose if it differs, or a comment. Unless noted, the call rests on the fitted dose curve; in most records, active means well fitted curve in the direction sought with a large enough effect; inconclusive means small, poorly fitted or top-dose-only effect, or another doubt; inactive means no such curve, though single readings can be large; an effect the other way counts as inactive or inconclusive.
SMILES,TRHR agonist,TRPML1 inh,TRHR enhancer,TRPML1 agonist,GLP1R cytotox,PTHR1 ag
CC(O)(c1ccncc1)c1nc(-c2cccc(C(F)(F)F)c2)cs1 (centres undefined),nt,nt,nt,i,i,i
O=C1C=C(N2CC2)c2ccccc2C1=O,nt,i,nt,i,i,i
CCOP(=O)(Nc1ccc2c(c1)C(=NNC(N)=S)c1ccccc1-2)OCC,nt,i,nt,i,13µM,i
O=C(Nc1ccccc1Cl)c1ccccc1Oc1ccc(C(F)(F)F)cc1[N+](=O)[O-],i,i,i,55,?,i
COc1cccc2c1C(=O)c1c(O)c3c(c(O)c1C2=O)CC(O)(C(C)=NO)CC3OC1CC(N)C(O)C(C)O1 (centres undefined),nt,i,nt,i,11µM,i
O=C(O)c1ccc(-c2ccc(/C=N/Nc3ccc([N+](=O)[O-])cc3)o2)cc1,123,nt,36,nt,i,i
CC(=O)OC1CCC2(C)C(CCC3C2CC(=O)C2(C)C3CC(N3CC3)C2C(C)=O)C1 (centres undefined),nt,i,nt,i,i,50µM
CCOc1cccc(CC(=O)NCc2ccc3c(c2)CCN3C(=O)c2cccc(C)c2)c1OCC,i,i,i,i,i,i
CN(C)c1ccc(P(=S)(N(C)C)N(C)C)cc1,i,i,i,i,i,i
COc1cc(/C=C2/SC(=Nc3ccc(O)cc3)NC2=O)cc(OC)c1O,70,i,i,i,i[7.66 µM],i
COC1=C(C)C(=O)c2c(c(COC(N)=O)c3n2C[C@@H]2[C@@H]3N2C)C1=O (some centres undefined),nt,nt,nt,i,nt,nt
O=C1NC(=O)C(=Cc2coc3ccccc3c2=O)C(=O)N1,i,i,i,i,i,i
CCOP(=S)(OCC)c1ccc(N(C)C)cc1,i,i,i,i,i,18µM
O=C1NC(=O)C(=C/C=C/c2coc3ccc(Br)cc3c2=O)C(=O)N1,41,nt,i,nt,nt,nt
COC(=O)C[C@]1(C(=O)OC)CN(C#N)N(c2ccc(Cl)cc2)C12c1ccccc1-c1ccccc12,i,i,i,i,1.1µM,i
CC(C)NC(=O)N1Cc2cc(C(=O)NC3CCCCC3)nc(-c3cccc(-c4cccnc4)c3)c2[C@@H]1CCO,nt,nt,nt,i,i,i
N/C(=N\N=C/c1ccc(-c2ccc(O)c(C(=O)O)c2)o1)N[N+](=O)[O-],i,i,i,i,i,i
COc1cc(/C=C2\C(=O)NC(=O)N(c3ccc(C)cc3)C2=O)cc(OC)c1O,i,i,i,i,i,i
O=C1C=C(N2CCOCC2)c2ccccc2C1=O,i,i,i,i,11µM,i
Cc1cc(OCCCN2CCC(C(O)(c3ccccc3)c3ccccc3)CC2)ccc1Br,nt,nt,nt,i,?,i
CC(C)c1ccc(NC(=O)Cn2c(=O)oc3cc(S(=O)(=O)N4CCCC4)ccc32)cc1,i,?,i,i,?,i
CCCCNc1ccc2c3c(cccc13)C(=O)N(CCCC)C2=O,286,i,i,110,i,i
O=C(Nc1ccc(Br)cc1C(=O)c1ccccc1)c1ccccc1,i,i,i,i,i,i
O=C(CN1CCOCC1)c1ccc2ccccc2c1,nt,nt,nt,i,nt,nt
O=[N+]([O-])c1ccc(NCc2ccccc2)c2nonc12,215,i,i,77,i,i
COC(=O)[C@@H]1[C@@H](C(=O)OC)C2(c3ccccc3-c3ccccc32)N(c2ccc(Cl)cc2)N1C#N,i,i,i,i,i,i
O=C(Nc1ccc(Br)cc1C(=O)c1ccccc1Cl)c1ccccc1F,i,i,i,77,i,i
CN(C)c1ccc(CN2CCc3nc(N4CCN(c5ccccn5)CC4)ncc3C2)cc1,i,i,i,i,i,i
